We go through 14 molecules from PubChem BioAssay.

The subject of test [1] is TRPC4 beta (transient receptor potential cation channel C4), mouse. Kind of test: activators of mouse TRPC4 channel, confirmation, cell-based, Fluo4 calcium, HEK293 TRPC4beta/mu-opioid, duplicates, 10 µM (AID 2426;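 active means fluorescence ratio normalized to control raised more than 50% in primary screen plus both repeat runs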;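 on activation: percent rise of integrated ratio over buffer wells lacking compound which define 0%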). To be noted: Fluo4 calcium fluorescence, at 10 µM; active compounds read high.
In test [2] the test system is transient receptor potential cation channel C4 beta (TRPC4), mouse. As to the kind of experiment: activators of mouse TRPC4 channel, confirmation, cell-based, second round, Fluo4, HEK293 TRPC4beta/mu-opioid, 1 µM (AID 2461;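 active means primary screen active and over 50% activation in each of two duplicate runs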). To be noted: Fluo4 calcium fluorescence, at 1 µM; active compounds read high.
For test [3], the system named is TRPC4 (transient receptor potential cation channel C4 beta), mouse. Kind of test: positive allosteric modulators of mouse TRPC4, confirmation, cell-based, second round, Fluo-4, HEK293 TRPC4beta/mu-opioid, 1 µM (AID 2554;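 active means primary screen hit whose fluorescence ratio, in both repeats, exceeds the weak agonist control mean by 3 SD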). The following applies: DAMGO EC20, Fluo-4 calcium flux, at 1 µM; active compounds read high.
In test [4] the test system is TRPC4 beta (transient receptor potential cation channel C4), mouse. As to the kind of experiment: positive allosteric modulators of mouse TRPC4, confirmation, cell-based, Fluo-4, HEK293 TRPC4beta/mu-opioid (AID 2555;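 active means primary screen hit whose calcium fluorescence ratio, in both repeats, exceeds the weak agonist control mean by 3 SD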). To be noted: DAMGO EC20, Fluo-4 calcium flux, at 10 µM; active compounds read high. For orientation: A change in cytosolic calcium serves as a functional read-out for many receptors and channels.

Test [5] concerns the target Short transient receptor potential channel 4 (Mus musculus) (UniProt Q9QUQ5). Kind of test: inhibitors of mouse TRPC4 channel, confirmation, cell-based, Fluo4, HEK293 TRPC4beta/mu-opioid (AID 2636;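 active means calcium signal cut by more than 3 SD below the full-agonist control yet still positive, in both repeats and the earlier primary screen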). The following applies: DAMGO, Fluo4 calcium flux, at 10 µM; active compounds read high.
For test [6] the target is unchanged. Kind of test: inhibitors of mouse TRPC4 channel, confirmation, cell-based, second round, Fluo4, HEK293 TRPC4beta/mu-opioid, 1 µM (AID 2637;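 active means calcium signal ratio cut to more than 3 SD under the fully stimulated control mean yet still positive, in both repeats and the primary screen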). The following applies: Fluo4 calcium flux, DAMGO, at 1 µM; active compounds read high.
For test [7] the target is unchanged. As to the kind of experiment: mouse TRPC4 channel activators, dose response, cell-based, HEK293 TRPC4/mu-opioid, Fluo-4 calcium (AID 434937;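 active means primary screen activator hit with a dose response curve and TRPC4 channel activation at any tested dose; inactive means no activation, no dose response, or not a primary hit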).
For test [8] the target is unchanged. As to the kind of experiment: TRPC4 positive allosteric modulators, dose response, cell-based, HEK293 TRPC4/mu-opioid, Fluo-4 calcium, EC20 DAMGO (AID 434941;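 active means earlier screen potentiator hit that boosts the TRPC4 ion channel at some dose, with a dose response; inactive means no potentiation, no dose response, or not a prior hit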;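 further: calcium entry triggered by an EC20 dose of DAMGO at the co-expressed mu-opioid receptor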).
Test [9] has the same target. As to the kind of experiment: mouse TRPC4 channel inhibitors, dose response, cell-based, HEK293 TRPC4/mu-opioid, Fluo-4 calcium (AID 434942;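 active means primary screen inhibitor hit that blocks the TRPC4 channel at some tested dose, yielding a dose curve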).
The target in test [10] is Short transient receptor potential channel 6 (Mus musculus) (UniProt Q61143). Kind of test: inhibition of mouse TRPC6 channel, confirmation, selectivity assay for TRPC4 inhibitor project, cell-based, HEK293, membrane potential dye, duplicate (AID 434948;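 active means active in primary screen and both duplicates, each dropping signal beyond three positive-control SD with fluorescence still positive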). The following applies: HEK293 TRPC6, membrane potential dye fluorescence, at 10 µM, stimulated with maximal-effect acetylcholine; active compounds read high.

Test [11] has the same target. Kind of test: activation of mouse TRPC6 channel, confirmation, selectivity assay for TRPC4 activator project, cell-based, HEK293, membrane potential dye, duplicate (AID 434950;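 active means membrane potential signal rise above negative control mean plus 3 SD in both duplicates, also active in the earlier TRPC4 screen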). The following applies: HEK293 TRPC6, membrane potential fluorescence, at 10 µM; active compounds read high.
The target is the same in test [12]. Kind of test: TRPC6 potentiation by TRPC4 potentiator hits, confirmation, selectivity assay for TRPC4 potentiator project, HEK293 cells, membrane potential dye, duplicate (AID 434952). To be noted: HEK293 TRPC6, membrane potential dye fluorescence, at 10 µM, maximal acetylcholine added after compound; active compounds read high.
The target of test [13] is Short transient receptor potential channel 4 (Mus musculus) (UniProt Q9QUQ5). Kind of test: calcium flux activators in TRPC4/5HT1a cells, counter-screen for TRPC4 activator project, cell-based, second counter screen, HEK293 TRPC4/5HT1a, Fluo-4 (AID 434977;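 active means calcium signal rise above buffer-control mean plus 5 SD in both duplicates, and also a hit in the primary screen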;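 on activation: plate controls were assay buffer for no effect and maximal serotonin response for full effect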). To be noted: Fluo-4 calcium flux, at 10 µM; active compounds read high.
Test [14] in a line: calcium flux inhibitors in TRPC4/5HT1a cells, confirmation, counter-screen for TRPC4 inhibitor project, cell-based, second counter screen, HEK293 TRPC4/5HT1a, Fluo-4 (AID 434978;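 active means primary screen active whose calcium signal fell more than 3 SD beyond the full-serotonin control mean in both duplicate plates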;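 on outcome: serotonin given first at submaximal then at maximal dose after compound preincubation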). To be noted: Fluo-4 calcium flux, at 10 µM, serotonin added to trigger calcium flux; active compounds read high.
Test [15] relates to TRPC4 (mouse), co-expressed with 5HT1a in HEK293. As to the kind of experiment: calcium flux potentiators in TRPC4/5HT1a cells, confirmation, counter-screen for TRPC4 potentiator project, cell-based, second counter screen, HEK293 TRPC4/5HT1a, Fluo-4 (AID 434979;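 active means signal rise over 3 SD above mean of control wells given weak agonist, in both repeats and first screen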). The following applies: Fluo-4 calcium flux, at 10 µM, serotonin added at its EC20 dose; active compounds read high.
The nature of test [16]: calcium flux activation in mu-opioid HEK293 cells, confirmation, counter-screen for TRPC4 activator project, cell-based, HEK293 mu-opioid receptor line (AID 449723;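 active means hit in primary screen, with calcium signal over 5 SD above buffer well mean in both duplicates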;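 further: counter screen cells carry the mu-opioid receptor alone and lack TRPC4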). The following applies: Fluo-4 calcium fluorescence, at 10 µM; active compounds read high.
Test [17] in a line: calcium flux enhancement in mu-opioid HEK293 cells, confirmation, counter-screen for TRPC4 allosteric potentiator project, cell-based, HEK293 mu-opioid receptor line (AID 449724;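 active means calcium signal rise more than 3 SD above the low-dose agonist control mean, in both duplicate plates and the primary screen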;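 further: HEK293 cells carrying mu-opioid receptor only with no TRPC4 channel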). The following applies: Fluo-4 calcium flux, at 10 µM, compound added before EC20 DAMGO stimulus; active compounds read high.

For some of these results: Results with a measured potency or affinity are listed apart. Activity calls are given as the source filed them.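 How the source made its calls, unless noted: active means compound raising the membrane signal above positive-control mean plus 3 SD in both repeats, and a primary screen hit; inactive means the rest.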

Sequence of Short transient receptor potential channel 6 (Mus musculus) (Q61143 whole entry, looked up): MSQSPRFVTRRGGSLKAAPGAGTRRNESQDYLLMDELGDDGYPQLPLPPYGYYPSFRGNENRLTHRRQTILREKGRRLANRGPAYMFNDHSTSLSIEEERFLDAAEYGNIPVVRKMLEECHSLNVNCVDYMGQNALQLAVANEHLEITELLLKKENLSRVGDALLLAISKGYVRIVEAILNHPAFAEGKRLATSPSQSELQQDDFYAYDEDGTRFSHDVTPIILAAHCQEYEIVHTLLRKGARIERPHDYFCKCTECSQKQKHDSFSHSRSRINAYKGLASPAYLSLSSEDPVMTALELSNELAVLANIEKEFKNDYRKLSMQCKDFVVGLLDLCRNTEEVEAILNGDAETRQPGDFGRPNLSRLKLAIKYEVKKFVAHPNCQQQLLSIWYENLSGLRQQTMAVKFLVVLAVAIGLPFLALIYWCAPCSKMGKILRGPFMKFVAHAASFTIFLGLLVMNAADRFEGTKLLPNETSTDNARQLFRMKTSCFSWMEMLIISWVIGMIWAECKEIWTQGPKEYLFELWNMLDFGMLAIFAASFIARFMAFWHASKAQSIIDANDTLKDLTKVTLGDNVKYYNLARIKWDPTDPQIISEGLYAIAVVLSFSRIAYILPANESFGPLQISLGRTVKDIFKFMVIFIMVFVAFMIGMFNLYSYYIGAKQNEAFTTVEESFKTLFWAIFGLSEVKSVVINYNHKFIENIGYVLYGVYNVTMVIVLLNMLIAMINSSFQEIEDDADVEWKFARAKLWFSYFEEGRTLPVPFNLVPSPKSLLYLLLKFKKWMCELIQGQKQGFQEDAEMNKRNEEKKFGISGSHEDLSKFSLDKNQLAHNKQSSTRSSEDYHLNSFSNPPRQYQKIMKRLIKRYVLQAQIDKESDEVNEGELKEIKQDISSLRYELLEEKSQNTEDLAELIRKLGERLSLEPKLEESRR
Sequence of Short transient receptor potential channel 4 (Mus musculus) (Q9QUQ5 whole entry, looked up): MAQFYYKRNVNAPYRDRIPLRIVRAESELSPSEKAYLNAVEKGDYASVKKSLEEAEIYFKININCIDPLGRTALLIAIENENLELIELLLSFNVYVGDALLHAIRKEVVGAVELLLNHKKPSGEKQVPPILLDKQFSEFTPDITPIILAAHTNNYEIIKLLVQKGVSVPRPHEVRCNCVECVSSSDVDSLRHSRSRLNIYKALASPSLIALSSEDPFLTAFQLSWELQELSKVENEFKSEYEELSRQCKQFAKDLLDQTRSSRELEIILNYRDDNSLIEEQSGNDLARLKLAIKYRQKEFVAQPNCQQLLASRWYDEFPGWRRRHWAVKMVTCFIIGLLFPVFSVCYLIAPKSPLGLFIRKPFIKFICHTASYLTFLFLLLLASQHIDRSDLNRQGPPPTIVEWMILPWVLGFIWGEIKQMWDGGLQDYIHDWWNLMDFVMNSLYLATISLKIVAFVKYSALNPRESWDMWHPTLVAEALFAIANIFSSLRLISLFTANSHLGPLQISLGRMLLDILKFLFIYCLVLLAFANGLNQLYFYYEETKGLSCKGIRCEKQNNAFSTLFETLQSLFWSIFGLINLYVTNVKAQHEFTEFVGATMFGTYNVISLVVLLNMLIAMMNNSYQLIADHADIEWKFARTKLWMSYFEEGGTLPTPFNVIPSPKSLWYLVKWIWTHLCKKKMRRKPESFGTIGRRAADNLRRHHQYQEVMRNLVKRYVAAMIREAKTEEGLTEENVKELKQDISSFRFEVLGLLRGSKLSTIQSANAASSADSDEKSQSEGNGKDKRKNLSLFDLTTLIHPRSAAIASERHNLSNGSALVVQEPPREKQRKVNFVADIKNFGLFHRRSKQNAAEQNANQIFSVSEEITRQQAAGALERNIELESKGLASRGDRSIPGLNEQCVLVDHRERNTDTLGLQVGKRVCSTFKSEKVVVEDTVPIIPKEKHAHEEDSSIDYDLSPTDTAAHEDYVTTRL

On to `c1ccc(C2(CN3CCNC[C@H]3Cc3cccc4ccccc34)CC2)cc1`, for which the activation in test [1] is 161% (active); in test [13] it was 5.82% (active). In addition, the result in [2], in test [3], in test [4], in test [5], in test [6] and in [7] was inactive. Besides, the result in [8], in [9], in test [10], in [11], in [12] and in test [14] was inactive. Further, the result in test [15], in test [16] and in test [17] was inactive.
As to `O=c1[nH]ncc(N2CCN(Cc3ccccc3)CC2)c1Cl`, the result in test [1], in [2], in test [3], in test [4], in test [5] and in [6] was inactive. The result in [7], in test [8], in test [9], in test [10], in test [11] and in test [12] was inactive. The result in [13], in test [14], in test [15], in test [16] and in [17] was inactive.
Turning to `CC1CCC2C(C1)c1sc(=O)[nH]c1SC2(C)C` (stereo not drawn), the result in test [1], in [2], in test [3], in [4], in test [5] and in test [6] was inactive. Also, the outcome in test [7], in test [8], in test [9], in test [10], in [11] and in test [12] was inactive. Further, the result in [13], in test [14], in test [15], in test [16] and in [17] was inactive.
On to `CCOC(=O)c1c(C)n(-c2ccc(C)cc2)c2ccc(OCC(O)CNCC3CCCO3)cc12` (stereo not drawn), for which the outcome in test [1], in [2], in test [3], in test [4], in test [5] and in test [6] was inactive. The outcome in [7], in test [8], in test [9], in [10], in test [11] and in [12] was inactive. Further, the outcome in test [13], in [14], in test [16] and in [17] was inactive. Besides, the potentiation in test [15] is 24.6% (active).
Consider `C=CCNC(=S)N1CCN(C2CCCCC2)CC1`, for which the result in [1], in [2], in test [5], in [6], in test [7] and in test [8] was inactive. The result in test [9], in test [10], in test [11], in test [12], in [13] and in test [14] was inactive. Further, the result in test [16] and in test [17] was inactive. Further, the potentiation in test [3] is 53% (active); in test [4], 36% (active); in test [15], 18.6% (active).
Take `CCOc1ccc(-n2c(C)cc(/C=C3/C(=N)N4C(=NC3=O)SN=C4S(C)(=O)=O)c2C)cc1`: the result in test [1], in test [2], in test [3], in test [4], in test [5] and in test [6] was inactive. The result in test [7], in test [8], in test [9], in test [10], in test [11] and in test [12] was inactive. Moreover, the outcome in test [13], in [14], in test [15], in [16] and in test [17] was inactive.
For the molecule `CCOC(=O)c1sc2nc(CC(=O)OC)nc(NCc3ccc(F)cc3)c2c1C`, the outcome in test [1], in [2], in test [3], in test [4], in test [5] and in [6] was inactive. The result in test [7], in test [8], in test [9], in test [10], in test [11] and in [12] was inactive. Further, the outcome in test [13], in [14], in test [15], in test [16] and in [17] was inactive.
In the case of `CCN(CC)CCn1c(=N)n(CC(O)COc2cccc(C)c2)c2ccccc21` (stereo not drawn), the result in test [1], in test [2], in [3], in test [4], in [6] and in test [7] was inactive. The result in test [8], in [9], in test [10], in test [11], in test [12] and in test [13] was inactive. The outcome in test [15], in test [16] and in test [17] was inactive. Besides, the inhibition in test [5] was 88% (active); in test [14], 6.72% (active).
For `FC(F)(F)COc1nc(N2CCCCC2)nc(N2CCNCC2)n1`, the outcome in [1], in [2], in test [3], in [4], in test [5] and in test [6] was inactive. Further, the result in [7], in test [8], in [9], in test [10], in [11] and in test [12] was inactive. The result in test [13], in test [14], in test [15], in [16] and in [17] was inactive.
As for `CC1(C)Cc2nc3oc4c(=O)n(CC(=O)Nc5ccccc5)cnc4c3cc2CO1`, the result in [1], in test [2], in test [3], in test [4], in test [5] and in test [6] was inactive. Also, the result in test [7], in [8], in test [9], in [10], in test [11] and in [12] was inactive. For the same molecule, the result in [13], in test [14], in test [15], in test [16] and in test [17] was inactive.
Turning to `COCCn1c(SCC(=O)Nc2ccc(S(=O)(=O)N3CCOCC3)cc2)nc2ccccc21`, the result in test [1], in test [2], in [3], in test [5], in test [6] and in test [7] was inactive. Besides, the result in test [8], in test [9], in test [10], in test [11], in test [12] and in test [13] was inactive. Also, the outcome in test [14], in [16] and in [17] was inactive. Further, the potentiation in test [4] was 12% (active); in [15], 26.5% (active).
As to `Clc1cc(/C=N\NC2=NCCN2)cc(Cl)n1`, the outcome in test [1], in [2], in test [3], in test [4], in test [5] and in test [6] was inactive. The outcome in [7], in test [8], in test [9], in test [10], in test [11] and in test [12] was inactive. In addition, the result in [13], in test [14], in [15], in [16] and in [17] was inactive.
On to `COc1cccc(OCC(=O)NC2CCCCC2)c1`, for which the result in [1], in [2], in test [3], in test [5], in [6] and in test [7] was inactive. The outcome in [8], in [9], in [10], in test [11], in test [12] and in [13] was inactive. For the same molecule, the result in [14], in test [16] and in test [17] was inactive. Further, the values for the potentiation in test [4] and in test [15] were 41% (active) and 26.3% (active), respectively.
Regarding `CCCc1ccc(OCc2ccc(C(=O)N3CCSCC3)o2)cc1`, the result in test [1], in test [2], in test [3], in [5], in test [6] and in test [7] was inactive. Besides, the outcome in [8], in test [9], in test [10], in test [11], in [12] and in test [13] was inactive. The result in test [14], in test [16] and in test [17] was inactive. For the same molecule, the potentiation in test [4] is 36% (active); in [15] it was 30.2% (active).

A word on the inhibition: it is the drop in the measured response relative to a control, in per cent.
